Compound activity from PubChem BioAssay.
Many of the other results were omitted from the sample, so hits are more common in it than they were.
Pf Dd2 growth – blocks in vitro growth of P. falciparum Dd2; Potency, µM (titrated, usually from 28.9 µM), inactives show top-dose activity, negative = inhibition, usual class: inhibitors; P. falciparum Dd2 growth, SYBR Green, 72 h; hit rate 4.3% among 120,000; AID 1347417; active = well fitted inhibition curve with a large enough effect;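 note: plate controls were DMSO vehicle for no effect and reference drug for full effect; nearly all actives have a fitted effect of over 65% in size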
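Readout: SYBR Green fluorescence, 485 nm excitation, 535 nm emission, after ~16 h lysis at 37C. Before that, Dd2-infected red cells (2.5% hematocrit) grew 72 h with compound, 29 uM top final concentration.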
An asterisk follows results filed as active; i = inactive; [ ] = remark or other dose. Potency is the fitted concentration of half-maximal effect.

SMILES	Pf Dd2 growth
O=C(C1CCN(c2cnn(Cc3ccccc3)c(=O)c2)C1)N1CCc2ccccc2C1 (stereo not drawn)	-1%
NCC(=O)N1CCC2(CC1)C(=O)NCN2C(=O)c1ccc(Cl)cc1	i
Cc1c2cnn(-c3ccccc3)c(=O)c2c(C)n1CC(=O)N1CCN(c2cccc(Cl)c2)CC1	25%
CC(C)C[C@@H]1N[C@H](C(=O)NC2CCCC2)Cc2c[nH]c3cccc1c23	13µM*
CC1(C)C(=O)N(Cc2ccccc2)[C@H]2CN(CC3CCOC3)C[C@H]2[S+]1(=O)[O-] (stereo partly drawn)	11%[44.1 µM]
Cc1cccc(C(=O)N2CCCC(c3noc(-c4cc5c(=O)[nH]c(C)cn5n4)n3)C2)c1 (stereo not drawn)	5.6µM*
CSc1ccccc1OCc1cc(C(=O)NCCN2CCCCC2CO)no1 (stereo not drawn)	11µM*
Cc1nc2ccccc2n1CCc1nc2c3ccccc3nc(SCC(=O)Nc3ccc(Br)cc3F)n2n1	i
O=C1NCc2ccccc2CC12CCCN2C/C=C/c1ccccc1 (stereo not drawn)	-25%
O=C1NC(=NC2CCCC2)C2(CCN(Cc3ccccc3)C2)N1c1cccnc1 (stereo not drawn)	-3%
O=C(CC1N=C2c3ccccc3N=C(SCc3ccc(Cl)cc3)N2C1=O)NCc1cccs1 (stereo not drawn)	92%
CNC(=O)[C@@H]1CN(C(=O)c2cc(C)on2)C[C@H]1COC	19%
COc1ccc(CCN2C(=O)N(c3ccc(C)cc3)C(=O)C2CC(=O)Nc2ccc(F)cc2)cc1 (stereo not drawn)	-20%
CC(C)CCN1CCC2(CC1)C(=NC1CCCC1)NC(=O)N2c1cc(F)cc(F)c1	-28%
COc1ccc(NC(=O)c2ccco2)cc1NC(=O)COc1ccc(Cl)cc1C	16%
O=C(OCC1CCCO1)c1ccc2c(c1)N(Cc1ccccc1Cl)C(=O)c1ccccc1S2(=O)=O (stereo not drawn)	8.9µM*
C[C@H](C(=O)N(C)CCC#N)C1CC[C@@]2(C)Cc3sc(NC(=O)c4cccn4C)nc3[C@@H](C)[C@@H]2[C@H]1O (stereo partly drawn)	-1%
Cc1ccc(CNC(=O)C2CCc3nc(N4CCN(C(=O)C(C)C)CC4)sc3C2)o1 (stereo not drawn)	7.9µM*
COc1ccc(NC(=O)CCC2CCCN(C(=O)C3=C(C)OCCO3)C2)cc1Cl (stereo not drawn)	3.2µM*
COc1ccc(F)cc1-c1ccc(C=O)cc1	3%[44.1 µM]
COc1cccc(-c2cccc(-c3nc(C4CCOCC4)nn3CCO)c2)c1	-7%
CCCCc1nc2cc(C(=O)N3CC(Oc4ccccc4OC)C3)ccc2o1	-16%
CC1(Cc2ccc3c(c2)OCO3)CCCN(CC(=O)NCc2ccco2)C1 (stereo not drawn)	-20%
CN1C(=O)CN(CCCCOc2ccccc2)C(=O)c2ccccc21	-19%
Cn1c(=O)c2c(-c3ccccc3)n(CCCO)cc2n(C)c1=O	3%
SMILES	Pf Dd2 growth
CCCOCc1cc(CN2CCN(c3ccccc3OC)CC2)c(O)c2ncccc12	2.8µM*
COc1cc(CNC(=O)C2Cn3cccc3C(=O)N2)cc(OC)c1 (stereo not drawn)	32%
COc1ccc(C(=O)N2CC(=O)Nc3ccc(Br)cc3C2c2ccc(F)cc2)cc1OC (stereo not drawn)	-24%
O=C(O)c1ccc2c(c1)n(Cc1ccccc1)c(=O)c1ccnn12	-16%
CN1c2cc(C(=O)NCc3ccc(F)cc3F)ccc2C(=O)N2CCCC21 (stereo not drawn)	i
CCc1nnc(CN(C)C(=O)c2cnc(-c3ccc(C)cc3)[nH]c2=O)o1	6%
CCOc1ccc2c(c1)c(=O)c(S(=O)(=O)c1ccc(F)cc1)cn2CC(=O)Nc1ccccc1C	i
Cc1ccc(C(=O)/C=C/c2cn(CC(O)CN3CCc4ccccc43)c3ccccc23)cc1 (stereo not drawn)	5.6µM*
O=C(NCc1ccccc1F)C1CC(c2ccccc2)CN(C(=O)COc2ccccc2)C1 (stereo not drawn)	i
Cn1nc(C2CCN(C(=O)Nc3ccccc3)CC2)[nH]c1=O	-24%[44.1 µM]
Cc1cn2nc(-c3nc(C4CCCN(C(=O)c5ccc(C)s5)C4)no3)cc2c(=O)[nH]1 (stereo not drawn)	-12%
COc1cccc(CC2(CO)CCCN(c3ccc(-c4nccn4C)nn3)C2)c1 (stereo not drawn)	8.9µM*
CCOc1ccc2c(n1)CCN(C(=O)c1ccc(OC)cc1OC)C2	6%
O=C1CC(c2ccccc2)N(C(=O)CNC(=O)Cn2c(=O)oc3ccccc32)CCCCCCN1 (stereo not drawn)	10µM*
COc1ccc(Cl)cc1NC(=O)CCC1CCCN(Cc2ccc(C)s2)C1 (stereo not drawn)	13µM*
COc1ccccc1N1CCN([C@H]2[C@@H]3OC[C@@H](O3)[C@@H](NCc3ccc(F)cc3)[C@@H]2O)CC1	7.9µM*
C[C@]1(CO)[C@H]2Cc3sc(-c4ccsc4)nc3[C@@H](CC(=O)NCc3ccco3)[C@]2(C)CC[C@H]1O	-23%
CCOC(=O)C1CCCN(C(=O)Cn2ncc3c4ccccc4n(Cc4ccccc4)c3c2=O)C1 (stereo not drawn)	0%
COc1ccc(-c2noc(-c3nc(-c4cccnc4)no3)n2)cc1OC	2%
CCOc1cccc2cc(-c3nnc(Nc4ccc(F)c(Cl)c4)s3)c(=O)oc12	21%
O=C(NCCc1ccccc1)N1CCN(C(=O)N2CC3CC(C2)[C@H]2CCCC(=O)N2C3)CC1 (stereo partly drawn)	9%
CC(=O)N1CCC(N[C@H]2C[C@@H](Cc3cc(CCO)on3)C2(C)C)CC1	1%[44.1 µM]
Cc1ccc(NC(=O)N2CCN(c3nnnn3-c3ccccc3)CC2)cc1F	-29%
COc1ccc(C(C)=O)cc1CSc1nc(NCCc2ccccc2)c2ccccc2n1	11µM*
N#Cc1ccc(CN2CCn3c(nn(-c4ccc(F)cc4F)c3=O)C2)cc1	-9%
SMILES	Pf Dd2 growth
O=C(NCc1cc(F)ccc1F)C1CN(S(=O)(=O)c2cccnc2)CC12CCCCC2 (stereo not drawn)	2.8µM*
CN(C)c1ccc(CN2CC[C@H](c3nc4ccc(C(F)(F)F)cc4[nH]3)C2)cc1	5.6µM*
O=C1CCN(S(=O)(=O)c2ccccc2)CCCN(C(=O)c2ccc3ccccc3n2)CCN1	11µM*
CN1CCc2[nH]nc(C(=O)N[C@H](c3ccccn3)C3CC(O)C3)c2C1 (stereo partly drawn)	-6%
O=C(COc1ccccc1)N1CCC(N2CC3CC(C2)[C@H]2CCCC(=O)N2C3)CC1 (stereo partly drawn)	-4%
O=C(c1ccco1)N1CC[C@@H]2COCCN(Cc3ccccc3)[C@@H]2C1	-1%
CCC(=O)N1CCCN(S(=O)(=O)c2ccccc2)CCC(=O)NCC1	10%
Cc1cccc(CN2CCC3(CC2)CCN(Cc2cccc(O)c2)CC3CO)n1 (stereo not drawn)	8%
CC(=O)N1CCC(Oc2ccc(Cl)cc2C(=O)NCCCN2CCCC2=O)CC1	-8%
CCOC(=O)c1ccc(N2C(=O)c3n[nH]c(-c4cccs4)c3C2c2ccc(C)cc2)cc1 (stereo not drawn)	49%
OCC1CCCCN1CCNc1nccc(-c2cccnc2)n1 (stereo not drawn)	-30%
CN(Cc1ccccc1)Cc1cn([C@H]2CO[C@H]3[C@@H]2OC[C@@H]3NS(=O)(=O)Cc2ccccc2)nn1	-24%
Cc1cc(C)n(-c2nnc(Nc3cc(Cl)ccc3C)c3ccccc23)n1	61%
Cc1nc(-c2cccc(Cl)c2)n(CC(=O)NCCCc2ccccc2)c(=O)c1CCO	i
COC(=O)c1c(NC(=O)/C=C/c2ccc(OC)c(OC)c2)sc2c1CCC2	6%
NC(=O)CN1C(=O)C2(SCC(=O)N2c2cccc(F)c2)c2ccccc21 (stereo not drawn)	13%
